# Experimental data: PubChem BioAssay AID686979 (National Center for Advancing Translational Sciences (NCATS), 2013)
# The campaign covered roughly 420,000 compounds. About 50,000 (12%) were called active. Another 26% or so got no clear call; they are omitted. The sample holds actives, similar compounds and a random draw of the others, so the mix is not that of the screen. The call rests on the fitted dose curve; in most records, active means well fitted inhibition curve with a large enough effect; inconclusive means small, poorly fitted or top-dose-only effect; inactive means flat fitted curve, though single readings scatter.
# Experiment: qHTS for Inhibitors of human tyrosyl-DNA phosphodiesterase 1 (TDP1): qHTS in cells in presence of CPT; further: nearly all actives have a fitted effect of over 55% in size
# Conditions: chicken DT40 Tdp1-/-;hTDP1 cells + 20 nM CPT, ATP luminescence, 48 h; series mostly up to 46.2 µM; activity change, negative = growth inhibition: at the top concentration
# Outline: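 Chicken DT40 Tdp1-/- cells stably complemented with human TDP1 were seeded at 400 cells/well in medium containing 20 nM camptothecin, exposed to pin-transferred compounds, and grown at 37 °C for at least 48 hr. Viability was read as ATP luminescence.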
# On the % scale 0 is the no-effect control and ±100 the full control effect; potency means the concentration at half of the fitted maximal effect.
Structure (SMILES),"activity change, negative = growth inhibition",Potency
Cc1cc(C)c(NC(=O)c2cc3sc(Cl)cc3n2C)c(C)c1,-28.3% (inactive),–
CCN(CC(=O)NC(C)C)C(=O)c1cc(S(=O)(=O)N2CCCCC2)ccc1N1CCCCC1,0.72% (inactive),–
CCCC(CNC(=O)COC(=O)C1=NNC(=O)CC1)c1ccc(Cl)cc1Cl (configuration not stated),1.78% (inactive),–
O=S(=O)(c1ccc(Br)cc1)n1ccc2ccccc21,–,13 µM (active)
Cc1c(NC(=O)C(C)(C)C)cccc1-c1nc2ccccc2s1,–,13 µM (active)
CN(CC(=O)NCCc1ccccn1)S(=O)(=O)c1ccc(Cl)cc1,3.55% (inactive),–
COc1cc2nc(N3CCCN(C)CC3)nc(NC(C)C)c2cc1OC,–,12.6 µM (active)
O=S(=O)(c1ccc(OCC(O)CN2CCN(c3ccccc3Cl)CC2)cc1)N1CCOCC1 (configuration not stated),–,14.6 µM (active)
CCOC(=O)C1CCN(S(=O)(=O)c2ccc3c(c2)N(C(C)=O)CCO3)CC1,-14.8% (inactive),–
Clc1ccc(-n2nnnc2-c2cnc(-c3ccccn3)nc2-c2cccs2)cc1,–,6.51 µM (active)
CSc1ccc(CCNC(=O)CS(=O)(=O)Cc2nc(-c3ccccc3F)oc2C)cc1,-0.97% (inactive),–
N#C/C(=C(\O)C(F)(F)F)c1nnc2n1CCCCC2,-13.9% (inactive),–
Cc1c(C(=O)Nc2cccc(-c3nnc4n3CCCCC4)c2)oc2ccccc12,–,14.6 µM (active)
COc1ccccc1OCC(=O)O/N=C(\N)c1ccccn1,-15.9% (inactive),–
CC(C)CNS(=O)(=O)c1ccc(CCC(=O)NCc2ccc(Cl)cc2)cc1,-12% (inactive),–
O=C1Nc2c(Br)cc(Br)cc2C1(O)N1CCOCC1 (configuration not stated),–,5.17 µM (active)
Cc1ccc(C(CC(=O)O)Nc2nc(N3CCCCC3)nc(N3CCCCC3)n2)cc1 (configuration not stated),-14.2% (inactive),–
O=C(COc1nsnc1N1CCOCC1)Nc1ccccc1Cl,-3.03% (inactive),–
O=C(NCCCCCCCCCNC(=O)C(F)(F)F)C(F)(F)F,-14.6% (inactive),–
CC1CCN(Cc2nc(-c3ccc(Cl)cc3)no2)CC1,-26.8% (inactive),–
CCn1c2ccccc2c2nnc(N3CCN(c4cc(C)ccc4C)CC3)nc21,-9.5% (inactive),–
Cc1ccc(NC(=S)NC(=O)c2ccc(-c3ccccc3)cc2)cc1,–,6.51 µM (active)
CCCc1cc(=O)oc2c(C)c(OCC(=O)Nc3ccccn3)ccc12,-26.1% (inactive),–
O=C(NCCN1CCOCC1)Nc1cccc(Cl)c1,7.86% (inactive),–
S=C(Nc1ccc(Br)cc1Cl)NC1CCN(Cc2ccccc2)CC1,–,18.4 µM (active)

Structure (SMILES),"activity change, negative = growth inhibition",Potency
COC(=O)c1cc(NC(=O)CCS(=O)(=O)c2cc(Br)cc3c2N(C(=O)C2CC2)CC3)cc(C(=O)OC)c1,-2.75% (inactive),–
O=S1(=O)CC(N2CCSCC2)CN1Cc1cn(Cc2cccc(Cl)c2)nn1 (configuration not stated),1.41% (inactive),–
COc1cc(C2CC(=O)Oc3cc(OC)c(OC)c(OC)c32)cc(OC)c1OC (configuration not stated),-8.15% (inactive),–
Cc1cccc(CNC(=O)c2cnn(-c3nccc(-c4ccccc4F)n3)c2C2CC2)n1,-0.952% [at 9.04 µM] (inactive),–
CCn1nc(C(=O)NNS(=O)(=O)c2cc(/C=C/C(=O)O)cc(OC)c2OC)c2ccccc2c1=O,4.44% (inactive),–
COc1ccc(Nc2ncnc3sc(-c4ccccc4)cc23)c(OC)c1,-21.8% (inactive),–
O=C(COC(=O)CNC(=O)C1CCCCC1)NCc1ccccc1,15.2% (inactive),–
O=C(COC(=O)c1ccc(Oc2ccccc2)cc1)Nc1nnc(-c2ccccc2)o1,-23.6% (inactive),–
CCCCN(CC)CCCNC(=O)Cn1ncc2c([nH]c3ccc(C)cc32)c1=O,-20% (inactive),–
CC(=O)NC(CC(=O)Nc1nccs1)c1ccccc1 (configuration not stated),-13% (inactive),–
CC1CCCN(C(=O)CN2C(=O)c3ccccc3S2(=O)=O)C1 (configuration not stated),-12.1% (inactive),–
O=C(O)c1ccc2c(c1)N(Cc1ccc(F)cc1)C(=O)c1ccccc1S2=O (configuration not stated),–,11.6 µM (active)
NC(=O)C1=C[C@H](c2csc3ccccc23)C[C@H](OCc2ccc(CO)cc2)O1,–,14.6 µM (active)
CCc1ccc(C(=O)C(C)OC(=O)CN2C(=O)NC3(CCCC3)C2=O)cc1 (configuration not stated),-24.3% (inactive),–
COc1ccc(CCNC(=O)C2CCCN2C(=O)Nc2ccccc2)cc1OC (configuration not stated),1.85% (inactive),–
Cc1ccc(C)c(NC(=O)c2ccc3nccnc3c2)c1,2.67% (inactive),–
CCNC(=O)CCc1nc(-c2ccc(C)cc2)no1,2.65% (inactive),–
Cc1cccc(N(C(=O)c2sc(C)nc2C)C(C(=O)NCC2CCCO2)c2ccccc2)c1 (configuration not stated),-15.4% (inactive),–
COc1cccc(N(CC(=O)NC2CCCC2)C(=O)Cn2nnc(-c3ccc(C)o3)n2)c1,5.02% (inactive),–
COc1ccc2nc(N3CCN(C(=O)c4ccc([N+](=O)[O-])o4)CC3)sc2c1,–,14.6 µM (active)
COc1ccc(C(C)NC(=S)NC2CCCCC2)cc1OC (configuration not stated),-15.6% (inactive),–
CSc1nnc(-c2ccc(C(F)(F)F)cn2)o1,20.6% (inactive),–
COc1ccc(-c2cc(C)nc3nc(N)nn23)cc1,-13.2% (inactive),–
CCOC(=O)c1sc2nc(C)nc(Nc3ccc(OC)c(OC)c3)c2c1C,-5.47% (inactive),–
Clc1ccc(Nc2ncnc3c2nnn3Cc2ccccc2)cc1,-12.7% (inactive),–

Structure (SMILES),"activity change, negative = growth inhibition",Potency
CC1CC(=S)Nc2ccccc2N1Cc1ccccc1 (configuration not stated),-2.65% (inactive),–
CC1(C(=O)NCC2CCOCC2)Cc2c(-c3cccc(C(N)=O)c3)ccnc2O1 (configuration not stated),–,25.9 µM (active)
Cc1cccc(NC(=O)c2cccc(C(=O)Nc3cccc(C)c3C)n2)c1C,-23.1% (inactive),–
COc1ccc(N2CCN(C(=O)[C@@H](NC(=O)c3cc(OC)cc(OC)c3)C(C)C)CC2)cc1,–,14.6 µM (active)
COC(=O)c1cc(=O)n(-c2c(Cl)cc(C(F)(F)F)cc2Cl)[nH]1,6.68% (inactive),–
FC(F)(F)c1nnc2sc(-c3ccco3)nn12,-5.91% (inactive),–
C/C(=N/NC(=O)C1COc2ccccc2O1)c1ccco1 (configuration not stated),-18% (inactive),–
O=C(COC(=O)/C=C/c1cccc(Cl)c1)NCc1cccs1,1.25% (inactive),–
CC(=O)n1c(C=Nc2ccccc2)c(O)c2ccccc21,-0.272% (inactive),–
CCC(CO)Oc1cc(NC(=O)c2ccc(Cl)cc2)c2ncn(C(C)C)c2c1 (configuration not stated),-5.07% (inactive),–
ONC(=Nc1ccc(Cl)cc1)c1ccccc1Cl,-27.7% (inactive),–
N[C@@H](Cc1ccccc1)C(=O)N1CCOCC1,4.38% (inactive),–
Cn1c(=O)c2c(nc(N3CCOCC3)n2CCNC2=NCCC2)n(C)c1=O,-6.91% (inactive),–
Cc1ccc(NC(=O)Nc2cccc(C(F)(F)F)c2)nc1,8.78% (inactive),–
CC(=O)c1cccc(NC(=O)C2COc3ccccc3O2)c1 (configuration not stated),-5.65% (inactive),–
Cc1ccnc(NC(=O)C2CCN(S(=O)(=O)c3c(C)c(C)cc(C)c3C)CC2)c1,26.2% (inactive),–
Cc1ccc(OCCOc2cccc(/C=N/NC(N)=O)c2)cc1,16.1% (inactive),–
CC1=C(C)CC(C(=O)NNC(=O)c2ccccc2O)C(C(=O)O)C1 (configuration not stated),–,18.4 µM (active)
Cc1ccc(Cn2c(C)c3cnn(CC(=O)NCc4ccccc4)c(=O)c3c2C)cc1,–,2.91 µM (active)
CN(Cc1ccccc1)c1ncnc2onc(-c3ccc(F)cc3)c12,–,23.1 µM (active)
Cc1cc(NC(=O)COC(=O)/C=C/c2ccc(C)o2)no1,-3.15% (inactive),–
CC(=O)Nn1cc2c(=O)n(C)c(=O)n(C)c2c1,9.83% (inactive),–
CCOC(=O)C(C(=O)OCC)C(C#N)c1ccccc1 (configuration not stated),-4.24% (inactive),–
COc1cccc(C(=O)Nc2ccc(N3CCCC3)cc2)c1,–,9.2 µM (active)
Cc1cn(C2CC(O)C(CO)O2)c(=O)n(CCCc2ccccc2)c1=O (configuration not stated),-4.26% (inactive),–

Structure (SMILES),"activity change, negative = growth inhibition",Potency
O=C(O)c1ccc(NC(=O)c2ccc(COc3ccc(Cl)cc3)o2)cc1,-22.3% (inactive),–
CCn1c(CNC(=O)c2ccccc2)nnc1SCC(=O)N1CCN(c2ccccc2)CC1,-0.967% (inactive),–
COc1ccc(OC)c(NC(=O)Cc2cccs2)c1,-28.1% (inactive),–
O=C(CSc1nc2ccccc2s1)Nc1ccc(C(=O)O)cc1,7.64% (inactive),–
O=C(O)CCCC(=O)N1N=C(c2ccco2)CC1c1ccco1 (configuration not stated),0.547% (inactive),–
CCCCN1C(=O)/C(=C(/C#N)C(N)=O)c2ccccc21,-25.4% (inactive),–
Cc1nn(Cc2ccccc2)c(C)c1NS(=O)(=O)c1ccccc1,8.74% (inactive),–
C=CCC[C@@H](Cc1ccc(F)cc1)C(=O)OC[C@@H](C)NC(=O)[C@H](CC=C)CC(=O)N(CCO)Cc1ccccc1,–,13 µM (active)
Cc1ccc(-c2nc3c(C)cc(Br)cn3c2Cc2ccccc2)cc1,-10.3% (inactive),–
COc1cc(/C=C/C(=O)Nc2ccc(OC)c(S(=O)(=O)N3CCOCC3)c2)ccc1OCC#N,-29% (inactive),–
Cc1ccc(C(=O)NCCNC(=O)c2cnccn2)cc1,8.28% (inactive),–
COC(=O)/C=C(\Oc1ccccc1)C1(O)CCCCC1,14.8% (inactive),–
Cc1ccc(NC(=O)Nc2cccnc2)cc1,4.49% (inactive),–
Cc1ccsc1-c1cc(C(=O)O)c2c(ccc3ccccc32)n1,10.3% (inactive),–
CSc1nc2c(c(=O)[nH]1)C(c1cccc(Cl)c1Cl)CC(=O)N2 (configuration not stated),5.31% (inactive),–
CC(CN1CCCCC1)c1ccccc1 (configuration not stated),2.22% (inactive),–
O=C(CSc1nnnn1-c1ccccc1)NCc1ccco1,-15.8% (inactive),–
CC(=O)Nc1ccc(CN2CCC(Oc3ccc(C(=O)N4CCCC4)cc3)CC2)cc1,-13.6% (inactive),–
CC(C)CN1CCNC(=O)C1CC(=O)N(C)CC1CCOCC1 (configuration not stated),-7.75% (inactive),–
Cn1cc(C2OC(=O)c3ccccc32)c2ccccc21 (configuration not stated),-26.2% (inactive),–
COc1ccc(-c2ocnc2C(=O)Nc2ccc3c(c2)CCC3)cc1,-19.1% (inactive),–
Cc1nc(-c2ccc(Cl)cc2)sc1C(=O)NN,-22.1% (inactive),–
